High-throughput results deposited in PubChem BioAssay by University of Kansas High Throughput Screening Laboratory.
An excerpt weighted towards active compounds, which were near 3.6% of everything screened.
mHTT CaM bind = mutant huntingtin-calmodulin interaction inhibitors – biochemical, AlphaScreen, primary screen; P42858; AlphaScreen His-mHTT/GST-CaM binding, luminescence; inhibition, % at 15 µM; 3.6% of 190,000 active; AID 1671202, 2021
Pf apPOL block = Pf-apPOL inhibitors, biochemical, fluorescence; Plasmodium falciparum apicoplast DNA polymerase (apPOL); Recombinant Pf-apPOL, molecular beacon fluorescence, 1.5 h; inhibition, % at 10 µM; 0.25% of 210,000 active; AID 1794808, 2022
Large screens that a line does not name were inactive. Cut-off read from the data, not from the text of the source: active = inhibition above about 50%; inactive = the rest.

O=C(c1ccc2c(c1)CC(=O)N2Cc1ccccc1)N1CCCCC1	none
CC(C)(C)C1CC=C2C(C#N)=C(N)C(C#N)(C#N)C(c3ccccc3)C2C1 (centres undefined)	none
COc1ccc(OC)c(C2C=C(Nc3ccccc3)C(=O)N2c2ccccc2)c1 (centres undefined)	none
O=C(C[C@H]1C(=O)N(c2ccc(Br)cc2)C[C@@H]1Cc1ccccc1)Nc1ccccc1	mHTT CaM bind 50.8
O=C(Nc1cc(Cl)cc(Cl)c1)c1ccc(F)c(S(=O)(=O)NCc2ccccc2)c1	none
Cc1ccc(-n2nc3c(c2NC(=O)c2ccc(Cl)cc2)CS(=O)(=O)C3)c(C)c1	none
O=[N+]([O-])c1c(C(Cl)Cl)nn(-c2ccccc2)c1N1CCCC1	mHTT CaM bind 54
O=C(COc1ccc(-c2cnc3ccccc3n2)cc1)N1CCCCC1	none
Cn1nc(C(=O)NCc2ccccc2)c2c1CCN(C(=O)c1ccc(F)cc1)C2	none
Cc1sc(NC(=O)c2ccccc2)c(C(Nc2ccccn2)c2cccs2)c1C (centres undefined)	none
COc1ccccc1C(=O)N1CCN(c2ccccc2C)C(=O)C1C (centres undefined)	none
Cc1nn2c(CNC(=O)c3cccc(Br)c3)c(C)nc2s1	none
Cn1ccnc1SCc1cc(=O)c(OC(=O)C2(c3ccc(Cl)cc3)CCCC2)co1	mHTT CaM bind 88
CC(C)(C)OC(=O)COc1ccc2c(c1)OC(=CC1=Cc3ccccc3OC1)C2=O	none
CCCCN(C)CCNC(=O)CN1C(=O)/C(=C/c2cccc(Cl)c2)Sc2ccccc21	none
Cc1ccc(C(=O)NCC2CC(=O)N(c3ccc(Cl)cc3)C2)cc1[N+](=O)[O-] (centres undefined)	none
COc1ccc2nc(C)cc(N)c2c1	none
O=[N+]([O-])c1cccc(-c2ccc(CN3CCN(c4ccccc4)CC3)o2)c1	mHTT CaM bind 56
Cc1[nH]cnc1CNC1CCCCC1	none
COc1ccccc1N1CCN(C(=O)c2ccc(C)cc2Cl)CC1	none
Cc1ccc2nc(NC(=O)C3CC(=O)N(CCc4c[nH]c5ccc(C)cc45)C3)sc2c1 (centres undefined)	mHTT CaM bind 88
O=C(CC1(C(F)(F)C(F)F)NCCN1)c1cccs1	none (no result: Pf apPOL block)
O=C(Nc1ccccc1SC(F)F)NS(=O)(=O)c1ccccc1Cl	none
CC1CC(=O)N(c2ccc(N3CC4(C)CC3CC(C)(C)C4)c([N+](=O)[O-])c2)C1=O (centres undefined)	none
COc1cccc(Oc2c(C)oc3c4c(ccc3c2=O)OCN(Cc2ccccn2)C4)c1	mHTT CaM bind 100.3
C=C(C)COc1ccc2c(=O)c(Oc3ccccc3OCC)c(C)oc2c1	none
Cc1ccc(OC(=O)c2ccc(C(C)(C)C)cc2)c(Br)c1	none (no result: mHTT CaM bind)
CCN(CC)c1ccc(CN2CCN(C)CC2)cc1	mHTT CaM bind 67.9
Cc1nc2cc(N3CC(C(=O)Nc4ccc(C)c(C)c4)CC3=O)ccc2o1 (centres undefined)	none
CCCc1cc(=O)n2[nH]c(C)c(-c3ccccc3)c2n1	none
COc1ccc(Br)cc1CN(CCc1ccc2c(c1)OCO2)Cc1cccnc1	mHTT CaM bind 57
COc1ccc(CN2CCc3nc(Nc4ccccc4OC)ncc3C2)c(OC)c1	none
O=C1C(Nc2cccc(O)c2)=C(N2CCCCC2)C(=O)c2ccccc21	none
COc1cc(NC(=O)COc2ccc(Cl)cc2C)ccc1NC(=O)c1ccco1	none
CCc1ccc(S(=O)(=O)N=C2C=CC(=O)C(Br)=C2)cc1	mHTT CaM bind 72.0
COc1cc(C=O)cc(Cl)c1OCc1cccc(F)c1	none
O=C(O)C1Nc2cc(Cl)cc(Cl)c2C2C=CCC12 (centres undefined)	mHTT CaM bind 99
COc1c(Br)cc(Br)cc1/C=C1/C(=O)N(c2ccccc2)N=C1C	mHTT CaM bind 69.0
CC(C)(C)C(=O)N1CCCC(c2ccnc(-c3ccccc3)n2)C1 (centres undefined)	none
CCOc1cc2c(C(=O)Nc3ccc(F)c(Cl)c3)cn(CC(C)C)c(=O)c2cc1OCC	none
O=C(NC(c1ccccc1)c1ccccc1)c1ccccn1	none
COc1ccc2c(c1)/C(=N/OC(=O)c1ccc(OC)c([N+](=O)[O-])c1)CCC2	none
CC(=O)Nc1nnc(SCc2cc(=O)c(OC(=O)c3ccco3)co2)s1	none
COc1cc(/C=C2/C(=O)N(c3ccc(C(=O)O)cc3)N=C2C)c([N+](=O)[O-])cc1OC	Pf apPOL block 100
Cc1cc(Cl)ccc1NC(=O)CN1CCN(Cc2ccc3c(c2)OCO3)CC1	mHTT CaM bind 54.0
CCCCCCN1C[C@@H](n2cc(C3CC3)nn2)[C@H](O)C[C@@H]1c1ccc(C)cc1	none
CN1C(=O)c2cccnc2Sc2cc(NC(=O)c3ccccc3Cl)ccc21	none
CC(=O)c1ccc(NC(=O)CSc2nccn2Cc2ccc(F)cc2)cc1	none
COc1ccc(-n2nc(C(=O)NCC(=O)NCc3ccccc3)c3ccccc3c2=O)cc1Cl	mHTT CaM bind 98
c1ccc(CSc2nnc3ccc(-c4ccccn4)nn23)nc1	none
NCCCCCCNC(=O)c1c(O)c2cccc3c2n(c1=O)CC3	mHTT CaM bind 100.0
O=C(O)c1ccc(NC(CS(=O)(=O)Cc2ccc(F)cc2)C(=O)O)c([N+](=O)[O-])c1 (centres undefined)	none
CC(C)C1C(=O)N(Cc2cn(CCC3OCCO3)nn2)CCS(=O)(=O)N1Cc1ccc(-c2ccc(F)nc2)cc1 (centres undefined)	none
Cc1ccc(-c2ccc(C=C3C(=O)OC(C)(C)OC3=O)o2)cc1	none
O=[N+]([O-])c1ccc(N2CCCCCC2)nc1	Pf apPOL block 98.6
N#CC1=C(N)Oc2n[nH]c(-c3ccc(Cl)c(Cl)c3)c2C1c1ccc(O)c(O)c1 (centres undefined)	mHTT CaM bind 99
C=CCNC(=O)c1nnc(N2CCCC2)c2ccccc12	none
Fc1ccccc1N1CCN(c2ncc3c(n2)CCN(Cc2ccccc2)C3)CC1	none
CC(=O)NC1CCCc2c1[nH]c1ccc(C)cc21 (centres undefined)	Pf apPOL block 99
COc1cccc2c1OC(C)(C)N1N=C(c3cccs3)CC21 (centres undefined)	mHTT CaM bind 61.0
CCC(Sc1nc2n[nH]c(C)c2c(=N)n1-c1cccc(Cl)c1)C(=O)NCCOC (centres undefined)	mHTT CaM bind 61.0
O=C(c1ccccc1)N1N=C(C(F)(F)F)CC1(O)c1cccc([N+](=O)[O-])c1 (centres undefined)	mHTT CaM bind 53
Cc1ncc(CO)c2cc(C(=O)Nc3ccc(F)cc3F)c(=Nc3ccc(C#N)cc3)oc12	none
Cc1nc2cc(N3CC(C(=O)NCc4ccc(OC(C)C)cc4)CC3=O)ccc2o1 (centres undefined)	mHTT CaM bind 100.3
CCOc1ccc(C(=O)N2CCCC(C)(C(=O)NCc3cccc(OC)c3)C2)cc1 (centres undefined)	none
Cc1cc(NS(=O)(=O)c2cc(C(=O)O)ccc2F)n[nH]1	mHTT CaM bind 78
Cc1cc(O)c2c(c1)OC(=Cc1ccccc1Br)C2=O	none
O=C(CSc1nnc(NC(=O)C23CC4CC(CC(C4)C2)C3)s1)c1ccccc1	none
Cc1nc2ncccn2c1-c1csc(Nc2cccc([N+](=O)[O-])c2)n1	none
N=C1NC(=O)C(CC(=O)Nc2ccccc2Cl)S1 (centres undefined)	none
Cc1cccc(-n2ccnc2SCC(=O)Nc2cccc(C(F)(F)F)c2)c1	none
Cc1nc(C(=O)NCCc2ccc(Cl)cc2)c(C)n1C1CCN(S(C)(=O)=O)CC1	mHTT CaM bind 61.2
O=C(c1cccc(F)c1)N1CCCC2(CC(c3ccccc3)=CO2)C1 (centres undefined)	mHTT CaM bind 100
C=C(C)Cn1c(C(=O)N2CCN(C)CC2)cc2sc(C)cc21	none
COc1cccc(NCc2ccc([N+](=O)[O-])s2)c1	none
